What was measured:
Experiment in all cases: DAPPL (digital affinity profiling via proximity ligation, sequencing); 10 mM Tris-HCl pH 7.5, 50 mM NaCl, 1 mM DTT, 4% glycerol, room temperature, 30 min; GST-TFs on glutathione beads, 16-mer random dsDNA library, 0.1% formaldehyde crosslink after washing; high values mean tight binding
[1] = target: T1, FLI1 (Homo sapiens, UniProt Q01543 1-452); conditions: protein: recombinant; tags: N-terminal GST; dsDNA, one strand shown
T1 sequence: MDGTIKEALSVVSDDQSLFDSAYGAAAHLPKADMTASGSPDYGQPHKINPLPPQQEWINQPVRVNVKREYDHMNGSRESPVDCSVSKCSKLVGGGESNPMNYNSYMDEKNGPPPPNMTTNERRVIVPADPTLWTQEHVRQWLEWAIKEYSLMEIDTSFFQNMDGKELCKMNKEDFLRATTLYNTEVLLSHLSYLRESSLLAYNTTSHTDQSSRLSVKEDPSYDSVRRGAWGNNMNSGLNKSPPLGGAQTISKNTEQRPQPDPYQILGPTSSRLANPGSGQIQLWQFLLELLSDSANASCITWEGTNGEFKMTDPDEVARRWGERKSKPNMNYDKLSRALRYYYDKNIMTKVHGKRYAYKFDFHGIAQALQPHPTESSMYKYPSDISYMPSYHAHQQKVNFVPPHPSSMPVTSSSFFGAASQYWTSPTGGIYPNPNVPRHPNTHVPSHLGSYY
Procedure, shortened: (§1)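 Binding signal is defined as a hexamer's read frequency for one factor over its frequency for the tag-only sample. To obtain reads, GST-fused human transcription factors were expressed in yeast, captured on glutathione beads, barcoded with DNA and pooled with that sample. Pools met 200 nmole of a 16-mer random double-stranded DNA library in Tris/NaCl/DTT/glycerol buffer for 30 min at room temperature before washing, 0.1% formaldehyde crosslinking, proximity ligation (BsaI/T4 ligase, 1 h, 37 °C), PCR and Illumina NextSeq500 sequencing.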

[2] = target: T2, ELK1 (Homo sapiens, UniProt P19419 1-428); conditions: protein: recombinant; tags: N-terminal GST; dsDNA, one strand shown
T2 sequence: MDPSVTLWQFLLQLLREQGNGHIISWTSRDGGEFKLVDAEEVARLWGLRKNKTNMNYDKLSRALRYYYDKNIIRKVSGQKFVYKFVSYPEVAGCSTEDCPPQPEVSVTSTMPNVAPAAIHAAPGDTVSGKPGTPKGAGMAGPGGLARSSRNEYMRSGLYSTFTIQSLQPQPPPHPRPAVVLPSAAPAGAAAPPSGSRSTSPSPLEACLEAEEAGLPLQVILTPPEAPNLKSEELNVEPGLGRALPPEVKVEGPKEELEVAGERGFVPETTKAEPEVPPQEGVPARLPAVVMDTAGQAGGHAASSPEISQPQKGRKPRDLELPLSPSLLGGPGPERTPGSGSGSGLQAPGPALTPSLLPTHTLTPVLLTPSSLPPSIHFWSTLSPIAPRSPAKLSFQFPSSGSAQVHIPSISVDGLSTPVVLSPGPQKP
Procedure, shortened: as §1

[3] = target: T3, GABPA (Homo sapiens, UniProt Q06546 1-454); conditions: protein: recombinant; tags: N-terminal GST; dsDNA, one strand shown
T3 sequence: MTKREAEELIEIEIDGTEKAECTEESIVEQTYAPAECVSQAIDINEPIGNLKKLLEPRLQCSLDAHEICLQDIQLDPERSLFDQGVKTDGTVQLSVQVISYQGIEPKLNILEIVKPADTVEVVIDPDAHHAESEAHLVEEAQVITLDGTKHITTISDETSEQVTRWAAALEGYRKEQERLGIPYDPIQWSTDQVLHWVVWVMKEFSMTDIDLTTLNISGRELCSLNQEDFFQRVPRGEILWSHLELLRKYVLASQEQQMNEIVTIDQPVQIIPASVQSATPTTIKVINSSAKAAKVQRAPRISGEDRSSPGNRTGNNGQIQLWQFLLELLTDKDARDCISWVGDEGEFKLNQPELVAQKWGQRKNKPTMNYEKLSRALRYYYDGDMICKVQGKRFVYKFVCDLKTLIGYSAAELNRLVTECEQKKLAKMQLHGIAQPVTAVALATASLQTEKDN
Procedure, shortened: as §1

[4] = target: T4, ERG (Homo sapiens, UniProt P11308 1-479); conditions: protein: recombinant; tags: N-terminal GST; dsDNA, one strand shown
T4 sequence: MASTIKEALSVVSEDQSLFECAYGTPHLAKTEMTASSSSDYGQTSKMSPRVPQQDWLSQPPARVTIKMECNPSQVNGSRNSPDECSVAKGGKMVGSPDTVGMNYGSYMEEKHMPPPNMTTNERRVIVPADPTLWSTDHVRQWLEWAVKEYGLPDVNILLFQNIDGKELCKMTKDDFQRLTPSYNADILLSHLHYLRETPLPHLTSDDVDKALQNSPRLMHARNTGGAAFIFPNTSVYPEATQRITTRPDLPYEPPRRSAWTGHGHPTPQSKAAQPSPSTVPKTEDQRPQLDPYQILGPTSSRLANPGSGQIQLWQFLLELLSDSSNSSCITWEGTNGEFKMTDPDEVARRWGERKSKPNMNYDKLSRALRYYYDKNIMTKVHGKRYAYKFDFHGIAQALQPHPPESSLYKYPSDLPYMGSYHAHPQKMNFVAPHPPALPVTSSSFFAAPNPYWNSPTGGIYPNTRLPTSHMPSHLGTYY
Procedure, shortened: as §1

[5] = target: ELF1 (Homo sapiens, UniProt P32519 1-619); conditions: protein: recombinant; tags: N-terminal GST; dsDNA, one strand shown
Procedure, shortened: as §1

[6] = target: T5, EHF (Homo sapiens, UniProt Q9NZC4 1-300); conditions: protein: recombinant; tags: N-terminal GST; dsDNA, one strand shown
T5 sequence: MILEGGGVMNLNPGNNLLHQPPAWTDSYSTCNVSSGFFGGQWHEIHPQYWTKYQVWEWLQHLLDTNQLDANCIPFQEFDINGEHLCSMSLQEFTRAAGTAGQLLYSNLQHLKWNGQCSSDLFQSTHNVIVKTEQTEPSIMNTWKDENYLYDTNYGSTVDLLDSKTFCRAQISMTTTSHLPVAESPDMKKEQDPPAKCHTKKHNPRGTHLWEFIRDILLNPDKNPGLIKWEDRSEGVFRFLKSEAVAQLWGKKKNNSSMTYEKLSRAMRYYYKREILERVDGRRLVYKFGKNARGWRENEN
Procedure, shortened: as §1

[7] = target: SPI1 (Homo sapiens, UniProt P17947 1-270); conditions: protein: recombinant; tags: N-terminal GST; dsDNA, one strand shown
Procedure, shortened: as §1

[8] = target: SPIB (Homo sapiens, UniProt Q01892 1-262); conditions: protein: recombinant; tags: N-terminal GST; dsDNA, one strand shown
Procedure, shortened: as §1

[9] = target: T6, ELK3 (Homo sapiens, UniProt P41970 1-407); conditions: protein: recombinant; tags: N-terminal GST; dsDNA, one strand shown
T6 sequence: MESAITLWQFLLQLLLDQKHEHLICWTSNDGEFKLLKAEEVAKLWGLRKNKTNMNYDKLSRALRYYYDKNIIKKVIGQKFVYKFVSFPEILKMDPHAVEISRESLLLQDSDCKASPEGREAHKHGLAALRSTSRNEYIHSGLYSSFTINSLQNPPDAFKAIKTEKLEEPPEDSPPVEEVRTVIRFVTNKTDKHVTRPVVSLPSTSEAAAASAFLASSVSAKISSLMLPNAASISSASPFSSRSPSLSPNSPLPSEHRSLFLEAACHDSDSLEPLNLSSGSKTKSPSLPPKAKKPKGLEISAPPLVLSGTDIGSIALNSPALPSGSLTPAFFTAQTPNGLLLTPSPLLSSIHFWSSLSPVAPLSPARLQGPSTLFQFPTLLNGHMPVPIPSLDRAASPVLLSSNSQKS
Procedure, shortened: as §1

[10] = target: T7, FEV (Homo sapiens, UniProt Q99581 1-238); conditions: protein: recombinant; tags: N-terminal GST; dsDNA, one strand shown
T7 sequence: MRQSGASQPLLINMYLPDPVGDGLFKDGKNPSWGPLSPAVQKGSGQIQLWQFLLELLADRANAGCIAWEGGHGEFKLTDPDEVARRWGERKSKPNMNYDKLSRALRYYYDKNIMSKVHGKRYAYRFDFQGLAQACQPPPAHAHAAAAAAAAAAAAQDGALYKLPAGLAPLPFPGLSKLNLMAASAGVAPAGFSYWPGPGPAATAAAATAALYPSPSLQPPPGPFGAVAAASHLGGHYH
Procedure, shortened: as §1

[11] = target: ETV5 (Homo sapiens, UniProt P41161 1-510); conditions: protein: recombinant; tags: N-terminal GST; dsDNA, one strand shown
Procedure, shortened: as §1

[12] = target: HSF1 (Homo sapiens, UniProt Q00613 1-529); conditions: protein: recombinant; tags: N-terminal GST; chain copies: 3; dsDNA, one strand shown
Procedure, shortened: as §1

[13] = target: T8, SPIC (Homo sapiens, UniProt Q8N5J4 1-248); conditions: protein: recombinant; tags: N-terminal GST; dsDNA, one strand shown
T8 sequence: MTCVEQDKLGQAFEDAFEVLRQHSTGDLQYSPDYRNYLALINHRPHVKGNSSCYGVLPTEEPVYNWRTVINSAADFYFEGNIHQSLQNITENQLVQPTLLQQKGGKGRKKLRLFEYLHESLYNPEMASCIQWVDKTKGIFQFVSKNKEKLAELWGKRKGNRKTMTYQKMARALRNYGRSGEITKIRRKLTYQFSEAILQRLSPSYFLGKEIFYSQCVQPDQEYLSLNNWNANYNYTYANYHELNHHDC
Procedure, shortened: as §1

[14] = target: ELF4 (Homo sapiens, UniProt Q99607 1-663); conditions: protein: recombinant; tags: N-terminal GST; dsDNA, one strand shown
Procedure, shortened: as §1

[15] = target: T9, ELK4 (Homo sapiens, UniProt P28324-2 1-405); conditions: protein: recombinant; tags: N-terminal GST; dsDNA, one strand shown
T9 sequence: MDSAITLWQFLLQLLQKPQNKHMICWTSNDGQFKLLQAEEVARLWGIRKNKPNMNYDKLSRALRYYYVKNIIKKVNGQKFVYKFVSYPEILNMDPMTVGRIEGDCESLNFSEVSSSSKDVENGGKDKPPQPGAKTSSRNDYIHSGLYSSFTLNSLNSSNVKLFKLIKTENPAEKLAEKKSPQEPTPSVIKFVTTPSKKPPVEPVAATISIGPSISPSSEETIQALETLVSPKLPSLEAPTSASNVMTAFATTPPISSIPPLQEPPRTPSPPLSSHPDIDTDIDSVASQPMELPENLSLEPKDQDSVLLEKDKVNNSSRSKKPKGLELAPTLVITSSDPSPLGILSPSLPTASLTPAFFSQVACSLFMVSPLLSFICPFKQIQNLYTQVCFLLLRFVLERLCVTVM
Procedure, shortened: as §1

[16] = target: T10, ELF3 (Homo sapiens, UniProt P78545 1-371); conditions: protein: recombinant; tags: N-terminal GST; dsDNA, one strand shown
T10 sequence: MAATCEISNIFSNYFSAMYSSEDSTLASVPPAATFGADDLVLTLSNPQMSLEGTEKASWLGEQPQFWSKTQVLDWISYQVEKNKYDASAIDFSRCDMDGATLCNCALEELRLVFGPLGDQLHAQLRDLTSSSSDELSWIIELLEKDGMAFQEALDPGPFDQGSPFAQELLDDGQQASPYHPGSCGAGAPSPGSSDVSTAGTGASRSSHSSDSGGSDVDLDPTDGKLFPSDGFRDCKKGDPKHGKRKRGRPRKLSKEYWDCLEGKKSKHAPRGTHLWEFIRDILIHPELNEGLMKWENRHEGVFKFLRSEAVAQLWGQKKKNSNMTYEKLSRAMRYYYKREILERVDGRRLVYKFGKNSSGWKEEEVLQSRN
Procedure, shortened: as §1

[17] = target: CRX (Homo sapiens, UniProt O43186 1-299); conditions: protein: recombinant; tags: N-terminal GST; dsDNA, one strand shown
Procedure, shortened: as §1

[18] = target: ETV1 (Homo sapiens, UniProt P50549 1-477); conditions: protein: recombinant; tags: N-terminal GST; dsDNA, one strand shown
Procedure, shortened: as §1

ELF1, sequence (P32519 whole entry): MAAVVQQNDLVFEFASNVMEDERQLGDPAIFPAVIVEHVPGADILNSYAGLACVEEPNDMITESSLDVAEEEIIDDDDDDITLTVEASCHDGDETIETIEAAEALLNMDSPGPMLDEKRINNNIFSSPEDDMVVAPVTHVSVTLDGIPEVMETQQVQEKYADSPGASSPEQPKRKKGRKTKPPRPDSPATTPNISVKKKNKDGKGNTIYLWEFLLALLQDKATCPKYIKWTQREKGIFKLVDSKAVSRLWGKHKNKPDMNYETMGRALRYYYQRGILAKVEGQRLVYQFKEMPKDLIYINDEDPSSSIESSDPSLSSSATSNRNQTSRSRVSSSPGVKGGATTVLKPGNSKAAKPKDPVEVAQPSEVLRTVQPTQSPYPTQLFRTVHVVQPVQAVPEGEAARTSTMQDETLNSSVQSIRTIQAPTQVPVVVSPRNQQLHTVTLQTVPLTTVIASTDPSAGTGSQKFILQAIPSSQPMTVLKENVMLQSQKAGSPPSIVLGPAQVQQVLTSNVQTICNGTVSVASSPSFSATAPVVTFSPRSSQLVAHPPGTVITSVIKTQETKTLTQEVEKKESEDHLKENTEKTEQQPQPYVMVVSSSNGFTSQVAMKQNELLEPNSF
SPIB, sequence (Q01892 whole entry): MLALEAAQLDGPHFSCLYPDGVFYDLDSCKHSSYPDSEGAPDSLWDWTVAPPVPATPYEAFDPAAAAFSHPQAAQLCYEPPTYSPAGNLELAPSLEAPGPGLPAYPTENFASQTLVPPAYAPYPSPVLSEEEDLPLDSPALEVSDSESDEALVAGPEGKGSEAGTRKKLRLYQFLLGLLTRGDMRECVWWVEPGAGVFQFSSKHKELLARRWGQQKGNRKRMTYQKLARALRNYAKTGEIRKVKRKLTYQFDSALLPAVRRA
CRX, sequence (O43186 whole entry): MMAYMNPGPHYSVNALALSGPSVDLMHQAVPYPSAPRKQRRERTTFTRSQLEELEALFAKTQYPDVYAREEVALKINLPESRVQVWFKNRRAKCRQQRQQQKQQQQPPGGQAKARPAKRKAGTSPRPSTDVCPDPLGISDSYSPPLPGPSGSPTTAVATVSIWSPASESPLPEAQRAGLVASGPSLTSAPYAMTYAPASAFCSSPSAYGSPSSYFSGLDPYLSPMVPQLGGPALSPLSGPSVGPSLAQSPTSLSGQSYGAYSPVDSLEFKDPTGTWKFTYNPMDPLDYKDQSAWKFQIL
ETV1, sequence (P50549 whole entry): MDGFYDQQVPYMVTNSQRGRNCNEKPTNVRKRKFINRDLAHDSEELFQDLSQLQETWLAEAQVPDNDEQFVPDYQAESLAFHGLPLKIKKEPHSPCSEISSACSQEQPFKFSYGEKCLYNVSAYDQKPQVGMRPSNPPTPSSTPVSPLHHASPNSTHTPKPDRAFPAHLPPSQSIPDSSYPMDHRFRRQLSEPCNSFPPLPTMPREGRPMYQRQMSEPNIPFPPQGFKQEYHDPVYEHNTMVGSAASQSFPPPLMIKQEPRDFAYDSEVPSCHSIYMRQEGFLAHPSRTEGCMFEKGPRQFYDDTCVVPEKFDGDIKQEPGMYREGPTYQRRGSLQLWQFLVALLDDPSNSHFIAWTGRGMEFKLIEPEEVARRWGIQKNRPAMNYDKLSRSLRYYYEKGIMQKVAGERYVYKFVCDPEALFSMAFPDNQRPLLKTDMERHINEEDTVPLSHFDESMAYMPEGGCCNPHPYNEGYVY
ELF4, sequence (Q99607 whole entry): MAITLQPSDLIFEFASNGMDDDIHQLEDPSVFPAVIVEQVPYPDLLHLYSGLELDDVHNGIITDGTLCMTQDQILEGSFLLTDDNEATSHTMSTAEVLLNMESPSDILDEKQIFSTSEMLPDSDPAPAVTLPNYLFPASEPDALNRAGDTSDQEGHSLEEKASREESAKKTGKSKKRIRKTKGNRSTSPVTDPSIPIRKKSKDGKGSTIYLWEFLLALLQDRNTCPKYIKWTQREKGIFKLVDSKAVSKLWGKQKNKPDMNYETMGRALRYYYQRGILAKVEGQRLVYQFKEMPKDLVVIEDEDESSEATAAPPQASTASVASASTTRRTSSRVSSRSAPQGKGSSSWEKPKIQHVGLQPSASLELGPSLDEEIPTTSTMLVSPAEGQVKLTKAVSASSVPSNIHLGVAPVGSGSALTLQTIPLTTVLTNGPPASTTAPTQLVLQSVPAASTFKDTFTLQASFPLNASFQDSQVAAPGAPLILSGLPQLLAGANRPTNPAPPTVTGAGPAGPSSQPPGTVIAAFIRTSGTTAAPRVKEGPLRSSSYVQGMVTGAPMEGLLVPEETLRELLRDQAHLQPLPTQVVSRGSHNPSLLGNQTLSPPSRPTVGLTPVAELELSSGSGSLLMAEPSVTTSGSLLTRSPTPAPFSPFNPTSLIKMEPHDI
HSF1, sequence (Q00613 whole entry): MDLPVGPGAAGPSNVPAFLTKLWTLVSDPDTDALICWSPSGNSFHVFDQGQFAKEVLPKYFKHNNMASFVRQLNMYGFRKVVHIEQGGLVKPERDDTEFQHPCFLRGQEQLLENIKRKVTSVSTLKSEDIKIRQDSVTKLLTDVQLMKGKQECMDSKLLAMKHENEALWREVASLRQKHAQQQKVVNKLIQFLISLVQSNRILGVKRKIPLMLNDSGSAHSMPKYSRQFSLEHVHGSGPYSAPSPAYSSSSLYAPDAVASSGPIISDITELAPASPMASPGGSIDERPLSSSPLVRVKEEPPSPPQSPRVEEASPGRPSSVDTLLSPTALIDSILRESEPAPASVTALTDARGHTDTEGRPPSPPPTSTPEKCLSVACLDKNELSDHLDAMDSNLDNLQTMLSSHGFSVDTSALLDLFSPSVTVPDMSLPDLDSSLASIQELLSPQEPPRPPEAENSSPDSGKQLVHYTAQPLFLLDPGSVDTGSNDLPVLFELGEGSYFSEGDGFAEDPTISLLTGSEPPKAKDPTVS
ETV5, sequence (P41161 whole entry): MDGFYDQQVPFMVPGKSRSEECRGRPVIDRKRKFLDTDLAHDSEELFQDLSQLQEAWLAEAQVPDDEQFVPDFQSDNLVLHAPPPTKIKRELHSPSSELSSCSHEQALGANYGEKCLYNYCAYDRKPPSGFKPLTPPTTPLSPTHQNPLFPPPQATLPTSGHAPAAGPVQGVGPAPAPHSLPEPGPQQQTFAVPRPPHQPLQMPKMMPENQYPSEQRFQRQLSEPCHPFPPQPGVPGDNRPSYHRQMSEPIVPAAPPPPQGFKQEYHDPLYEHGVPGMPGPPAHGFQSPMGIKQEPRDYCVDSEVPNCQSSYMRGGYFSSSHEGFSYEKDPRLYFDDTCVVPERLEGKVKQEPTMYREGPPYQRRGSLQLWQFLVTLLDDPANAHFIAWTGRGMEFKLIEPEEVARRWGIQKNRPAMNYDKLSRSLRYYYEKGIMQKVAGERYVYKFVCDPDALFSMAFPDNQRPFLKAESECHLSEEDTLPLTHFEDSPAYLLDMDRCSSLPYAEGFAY

Which binding signal [1] does the source give for ATACGC here?
The binding signal was 1.09 fold enrichment (6-mer frequency, TF over GST control).

What about the binding signal [2] of the same sequence?
Its binding signal is 1.14 fold enrichment (6-mer frequency, TF over GST control).

What about the binding signal [3] of the same sequence?
The binding signal was 1.2 fold enrichment (6-mer frequency, TF over GST control).

And the binding signal [4]?
The binding signal was 1.13 fold enrichment (6-mer frequency, TF over GST control).

And the binding signal [5]?
Its binding signal is 1.17 fold enrichment (6-mer frequency, TF over GST control).

What about the binding signal [6] of the same sequence?
Its binding signal is 1.11 fold enrichment (6-mer frequency, TF over GST control).

And the binding signal [7]?
The binding signal was 1.08 fold enrichment (6-mer frequency, TF over GST control).

And the binding signal [8]?
Its binding signal is 1.19 fold enrichment (6-mer frequency, TF over GST control).

What about the binding signal [9] of the same sequence?
The binding signal was 1.18 fold enrichment (6-mer frequency, TF over GST control).

What about the binding signal [10] of the same sequence?
The binding signal was 1.05 fold enrichment (6-mer frequency, TF over GST control).

And the binding signal [11]?
The binding signal was 1.13 fold enrichment (6-mer frequency, TF over GST control).

What about the binding signal [12] of the same sequence?
Its binding signal is 1.04 fold enrichment (6-mer frequency, TF over GST control).

And the binding signal [13]?
Its binding signal is 1.08 fold enrichment (6-mer frequency, TF over GST control).

And the binding signal [14]?
Its binding signal is 1.18 fold enrichment (6-mer frequency, TF over GST control).

What about the binding signal [15] of the same sequence?
The binding signal was 1.08 fold enrichment (6-mer frequency, TF over GST control).

And the binding signal [16]?
The binding signal was 1.13 fold enrichment (6-mer frequency, TF over GST control).

And the binding signal [17]?
Its binding signal is 1.12 fold enrichment (6-mer frequency, TF over GST control).

What about the binding signal [18] of the same sequence?
Its binding signal is 1.18 fold enrichment (6-mer frequency, TF over GST control).
